Laboratory results reported in PubChem BioAssay.
For part of these data: Entries with a potency or affinity are not part of this list. Calls of active or inactive are those of the source.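 How the source made its calls, unless noted: active means calcium signal cut by more than 3 SD below the full-agonist control yet still positive, in both repeats and the earlier primary screen; inactive means the rest.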

Tests used:
[1] = system: TRPC4 beta (transient receptor potential cation channel C4), mouse; assay: activators of mouse TRPC4 channel, confirmation, cell-based, Fluo4 calcium, HEK293 TRPC4beta/mu-opioid, duplicates, 10 µM (AID 2426;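 active means fluorescence ratio normalized to control raised more than 50% in primary screen plus both repeat runs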); details: Fluo4 calcium fluorescence, at 10 µM; stronger effect = higher value
[2] = system: transient receptor potential cation channel C4 beta (TRPC4), mouse; assay: activators of mouse TRPC4 channel, confirmation, cell-based, second round, Fluo4, HEK293 TRPC4beta/mu-opioid, 1 µM (AID 2461;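 active means primary screen active and over 50% activation in each of two duplicate runs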); details: Fluo4 calcium fluorescence, at 1 µM; stronger effect = higher value
[3] = system: TRPC4 (transient receptor potential cation channel C4 beta), mouse; assay: positive allosteric modulators of mouse TRPC4, confirmation, cell-based, second round, Fluo-4, HEK293 TRPC4beta/mu-opioid, 1 µM (AID 2554;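 active means primary screen hit whose fluorescence ratio, in both repeats, exceeds the weak agonist control mean by 3 SD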); details: DAMGO EC20, Fluo-4 calcium flux, at 1 µM; stronger effect = higher value
[4] = system: TRPC4 beta (transient receptor potential cation channel C4), mouse; assay: positive allosteric modulators of mouse TRPC4, confirmation, cell-based, Fluo-4, HEK293 TRPC4beta/mu-opioid (AID 2555;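 active means primary screen hit whose calcium fluorescence ratio, in both repeats, exceeds the weak agonist control mean by 3 SD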); details: DAMGO EC20, Fluo-4 calcium flux, at 10 µM; stronger effect = higher value
[5] = target: Short transient receptor potential channel 4 (Mus musculus) (UniProt Q9QUQ5); assay: inhibitors of mouse TRPC4 channel, confirmation, cell-based, Fluo4, HEK293 TRPC4beta/mu-opioid (AID 2636); details: DAMGO, Fluo4 calcium flux, at 10 µM; stronger effect = higher value
Chain of Short transient receptor potential channel 4 (Mus musculus) (Q9QUQ5 whole entry, looked up): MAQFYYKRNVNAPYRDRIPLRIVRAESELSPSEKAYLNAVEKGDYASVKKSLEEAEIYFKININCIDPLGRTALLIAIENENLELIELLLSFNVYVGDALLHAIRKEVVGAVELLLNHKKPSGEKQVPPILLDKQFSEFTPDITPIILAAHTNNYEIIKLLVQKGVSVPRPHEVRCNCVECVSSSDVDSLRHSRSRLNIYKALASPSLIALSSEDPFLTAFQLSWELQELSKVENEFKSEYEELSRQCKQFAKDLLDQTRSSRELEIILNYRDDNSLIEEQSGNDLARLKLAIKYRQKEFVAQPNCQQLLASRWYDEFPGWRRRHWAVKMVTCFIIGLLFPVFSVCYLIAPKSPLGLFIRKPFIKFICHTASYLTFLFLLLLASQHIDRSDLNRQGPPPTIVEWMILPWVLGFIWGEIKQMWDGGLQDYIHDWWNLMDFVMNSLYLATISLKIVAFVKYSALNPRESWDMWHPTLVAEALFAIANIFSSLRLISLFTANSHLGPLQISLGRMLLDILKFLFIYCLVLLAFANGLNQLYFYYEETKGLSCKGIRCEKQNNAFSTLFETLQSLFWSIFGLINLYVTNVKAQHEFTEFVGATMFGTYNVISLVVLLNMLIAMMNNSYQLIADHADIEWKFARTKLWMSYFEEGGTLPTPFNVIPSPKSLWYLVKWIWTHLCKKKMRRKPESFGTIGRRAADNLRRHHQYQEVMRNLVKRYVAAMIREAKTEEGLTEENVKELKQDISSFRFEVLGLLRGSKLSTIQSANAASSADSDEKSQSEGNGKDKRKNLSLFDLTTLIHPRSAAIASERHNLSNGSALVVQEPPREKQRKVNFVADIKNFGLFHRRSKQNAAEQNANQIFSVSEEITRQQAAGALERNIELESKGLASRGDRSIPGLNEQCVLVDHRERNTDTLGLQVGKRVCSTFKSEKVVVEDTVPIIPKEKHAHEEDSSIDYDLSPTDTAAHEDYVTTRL

[6] = target: Short transient receptor potential channel 4 (Mus musculus) (UniProt Q9QUQ5); assay: inhibitors of mouse TRPC4 channel, confirmation, cell-based, second round, Fluo4, HEK293 TRPC4beta/mu-opioid, 1 µM (AID 2637;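 active means calcium signal ratio cut to more than 3 SD under the fully stimulated control mean yet still positive, in both repeats and the primary screen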); details: Fluo4 calcium flux, DAMGO, at 1 µM; stronger effect = higher value
[7] = target: Short transient receptor potential channel 4 (Mus musculus) (UniProt Q9QUQ5); assay: mouse TRPC4 channel activators, dose response, cell-based, HEK293 TRPC4/mu-opioid, Fluo-4 calcium (AID 434937;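 active means primary screen activator hit with a dose response curve and TRPC4 channel activation at any tested dose; inactive means no activation, no dose response, or not a primary hit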)
[8] = target: Short transient receptor potential channel 4 (Mus musculus) (UniProt Q9QUQ5); assay: TRPC4 positive allosteric modulators, dose response, cell-based, HEK293 TRPC4/mu-opioid, Fluo-4 calcium, EC20 DAMGO (AID 434941;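 active means earlier screen potentiator hit that boosts the TRPC4 ion channel at some dose, with a dose response; inactive means no potentiation, no dose response, or not a prior hit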;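 further: calcium entry triggered by an EC20 dose of DAMGO at the co-expressed mu-opioid receptor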)
[9] = target: Short transient receptor potential channel 4 (Mus musculus) (UniProt Q9QUQ5); assay: mouse TRPC4 channel inhibitors, dose response, cell-based, HEK293 TRPC4/mu-opioid, Fluo-4 calcium (AID 434942;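 active means primary screen inhibitor hit that blocks the TRPC4 channel at some tested dose, yielding a dose curve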)
[10] = target: Short transient receptor potential channel 6 (Mus musculus) (UniProt Q61143); assay: inhibition of mouse TRPC6 channel, confirmation, selectivity assay for TRPC4 inhibitor project, cell-based, HEK293, membrane potential dye, duplicate (AID 434948;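 active means active in primary screen and both duplicates, each dropping signal beyond three positive-control SD with fluorescence still positive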); details: HEK293 TRPC6, membrane potential dye fluorescence, at 10 µM, stimulated with maximal-effect acetylcholine; stronger effect = higher value
Chain of Short transient receptor potential channel 6 (Mus musculus) (Q61143 whole entry, looked up): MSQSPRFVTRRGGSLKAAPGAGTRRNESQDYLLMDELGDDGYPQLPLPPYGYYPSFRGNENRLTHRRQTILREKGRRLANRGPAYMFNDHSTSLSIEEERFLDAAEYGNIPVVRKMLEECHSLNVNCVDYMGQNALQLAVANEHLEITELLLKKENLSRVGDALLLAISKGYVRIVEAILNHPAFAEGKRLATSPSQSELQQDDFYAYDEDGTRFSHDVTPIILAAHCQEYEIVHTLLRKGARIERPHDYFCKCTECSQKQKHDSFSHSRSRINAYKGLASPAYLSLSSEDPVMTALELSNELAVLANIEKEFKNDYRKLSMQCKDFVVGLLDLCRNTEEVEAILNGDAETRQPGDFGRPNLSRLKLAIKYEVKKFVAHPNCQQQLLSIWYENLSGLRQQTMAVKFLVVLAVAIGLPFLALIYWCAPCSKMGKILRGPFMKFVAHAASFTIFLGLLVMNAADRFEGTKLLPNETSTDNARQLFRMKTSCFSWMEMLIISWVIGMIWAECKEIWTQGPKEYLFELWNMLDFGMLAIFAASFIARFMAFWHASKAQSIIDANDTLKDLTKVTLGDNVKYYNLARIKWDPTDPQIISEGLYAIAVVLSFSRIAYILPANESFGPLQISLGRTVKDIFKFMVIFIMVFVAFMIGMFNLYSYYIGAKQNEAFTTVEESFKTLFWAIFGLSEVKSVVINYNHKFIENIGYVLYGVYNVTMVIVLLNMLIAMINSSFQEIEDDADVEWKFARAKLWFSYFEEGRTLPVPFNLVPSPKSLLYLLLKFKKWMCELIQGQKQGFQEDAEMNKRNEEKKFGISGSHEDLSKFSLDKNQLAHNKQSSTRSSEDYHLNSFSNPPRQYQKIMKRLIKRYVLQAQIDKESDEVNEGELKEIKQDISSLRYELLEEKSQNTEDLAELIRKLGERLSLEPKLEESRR

[11] = target: Short transient receptor potential channel 6 (Mus musculus) (UniProt Q61143); assay: activation of mouse TRPC6 channel, confirmation, selectivity assay for TRPC4 activator project, cell-based, HEK293, membrane potential dye, duplicate (AID 434950;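 active means membrane potential signal rise above negative control mean plus 3 SD in both duplicates, also active in the earlier TRPC4 screen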;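 on activation: 0% = buffer only wells and 100% = acetylcholine maximal-effect wells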); details: HEK293 TRPC6, membrane potential fluorescence, at 10 µM; stronger effect = higher value
[12] = target: Short transient receptor potential channel 6 (Mus musculus) (UniProt Q61143); assay: TRPC6 potentiation by TRPC4 potentiator hits, confirmation, selectivity assay for TRPC4 potentiator project, HEK293 cells, membrane potential dye, duplicate (AID 434952;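 active means compound raising the membrane signal above positive-control mean plus 3 SD in both repeats, and a primary screen hit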); details: HEK293 TRPC6, membrane potential dye fluorescence, at 10 µM, maximal acetylcholine added after compound; stronger effect = higher value
[13] = target: Short transient receptor potential channel 4 (Mus musculus) (UniProt Q9QUQ5); assay: calcium flux activators in TRPC4/5HT1a cells, counter-screen for TRPC4 activator project, cell-based, second counter screen, HEK293 TRPC4/5HT1a, Fluo-4 (AID 434977;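 active means calcium signal rise above buffer-control mean plus 5 SD in both duplicates, and also a hit in the primary screen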); details: Fluo-4 calcium flux, at 10 µM; stronger effect = higher value
[14] = calcium flux inhibitors in TRPC4/5HT1a cells, confirmation, counter-screen for TRPC4 inhibitor project, cell-based, second counter screen, HEK293 TRPC4/5HT1a, Fluo-4 (AID 434978;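 active means primary screen active whose calcium signal fell more than 3 SD beyond the full-serotonin control mean in both duplicate plates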;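 on outcome: serotonin given first at submaximal then at maximal dose after compound preincubation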); details: Fluo-4 calcium flux, at 10 µM, serotonin added to trigger calcium flux; stronger effect = higher value
[15] = system: TRPC4 (mouse), co-expressed with 5HT1a in HEK293; assay: calcium flux potentiators in TRPC4/5HT1a cells, confirmation, counter-screen for TRPC4 potentiator project, cell-based, second counter screen, HEK293 TRPC4/5HT1a, Fluo-4 (AID 434979;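 active means signal rise over 3 SD above mean of control wells given weak agonist, in both repeats and first screen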); details: Fluo-4 calcium flux, at 10 µM, serotonin added at its EC20 dose; stronger effect = higher value
[16] = calcium flux activation in mu-opioid HEK293 cells, confirmation, counter-screen for TRPC4 activator project, cell-based, HEK293 mu-opioid receptor line (AID 449723;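 active means hit in primary screen, with calcium signal over 5 SD above buffer well mean in both duplicates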;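 further: counter screen cells carry the mu-opioid receptor alone and lack TRPC4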); details: Fluo-4 calcium fluorescence, at 10 µM; stronger effect = higher value
[17] = calcium flux enhancement in mu-opioid HEK293 cells, confirmation, counter-screen for TRPC4 allosteric potentiator project, cell-based, HEK293 mu-opioid receptor line (AID 449724;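 active means calcium signal rise more than 3 SD above the low-dose agonist control mean, in both duplicate plates and the primary screen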); details: Fluo-4 calcium flux, at 10 µM, compound added before EC20 DAMGO stimulus; stronger effect = higher value

CCOc1ccc(S(=O)(=O)N2CCN(C(=S)NC3CC3)CC2)cc1
active: potentiation [4] 9% | potentiation [15] 30.7%
inactive: outcome [1] | outcome [2] | outcome [3] | outcome [5] | outcome [6] | outcome [7] | outcome [8] | outcome [9] | outcome [10] | outcome [11] | outcome [12] | outcome [13] | outcome [14] | outcome [16] | outcome [17]

OC(CNCC1CCCO1)Cn1c2ccc(Br)cc2c2cc(Br)ccc21 (stereo not given)
inactive: outcome [1] | outcome [2] | outcome [3] | outcome [4] | outcome [5] | outcome [6] | outcome [7] | outcome [8] | outcome [9] | outcome [10] | outcome [11] | outcome [12] | outcome [13] | outcome [14] | outcome [16] | outcome [17]
active: potentiation [15] 45.1%

Cc1sc(NC(=O)C2CCCCC2C(=O)O)c(C(N)=O)c1-c1ccc(C(C)(C)C)cc1 (stereo not given)
active: inhibition [5] 95% | inhibition [14] 18.7%
inactive: outcome [1] | outcome [2] | outcome [3] | outcome [4] | outcome [6] | outcome [7] | outcome [8] | outcome [9] | outcome [10] | outcome [11] | outcome [12] | outcome [13] | outcome [15] | outcome [16] | outcome [17]

COC(=O)c1ccccc1NC(=O)c1cnn2cccnc12
active: potentiation [4] 16% | potentiation [15] 40.2%
inactive: outcome [1] | outcome [2] | outcome [3] | outcome [5] | outcome [6] | outcome [7] | outcome [8] | outcome [9] | outcome [10] | outcome [11] | outcome [12] | outcome [13] | outcome [14] | outcome [16] | outcome [17]

O=C(C1=C[C@H](c2ccc(C(F)(F)F)cc2)C[C@H](OCCCCO)O1)N1CCOCC1
inactive: outcome [1] | outcome [2] | outcome [3] | outcome [4] | outcome [5] | outcome [6] | outcome [7] | outcome [8] | outcome [9] | outcome [10] | outcome [12] | outcome [13] | outcome [14] | outcome [15] | outcome [16] | outcome [17]
active: activation [11] 27.5%

Cc1ccc(Cl)cc1N1CCN(Cc2nc3ccsc3c(=O)[nH]2)CC1
active: potentiation [4] 25%
inactive: outcome [1] | outcome [2] | outcome [3] | outcome [5] | outcome [6] | outcome [7] | outcome [8] | outcome [9] | outcome [10] | outcome [11] | outcome [12] | outcome [13] | outcome [14] | outcome [15] | outcome [16] | outcome [17]

Cn1c2ccccc2c(=O)c2c(=O)n(-c3ccccc3)c(-c3ccc(C(C)(C)C)cc3)nc21
inactive: outcome [1] | outcome [2] | outcome [3] | outcome [4] | outcome [5] | outcome [6] | outcome [7] | outcome [8] | outcome [9] | outcome [10] | outcome [11] | outcome [12] | outcome [13] | outcome [14] | outcome [15] | outcome [16] | outcome [17]

Clc1cccc2c3c([nH]c12)CCNC3
active: potentiation [4] 38% | potentiation [15] 40.3%
inactive: outcome [1] | outcome [2] | outcome [3] | outcome [5] | outcome [6] | outcome [7] | outcome [8] | outcome [9] | outcome [10] | outcome [11] | outcome [12] | outcome [13] | outcome [14] | outcome [16] | outcome [17]

COc1ccc(C(=O)CCC(=O)Nc2cccc(Cl)c2)cc1
inactive: outcome [1] | outcome [2] | outcome [3] | outcome [5] | outcome [6] | outcome [7] | outcome [8] | outcome [9] | outcome [10] | outcome [11] | outcome [12] | outcome [13] | outcome [14] | outcome [16] | outcome [17]
active: potentiation [4] 10% | potentiation [15] 22.1%

O=S(=O)(Cc1ccccc1)N1CCC(c2nc(-c3cccs3)no2)CC1
active: potentiation [4] 13% | potentiation [15] 11.4%
inactive: outcome [1] | outcome [2] | outcome [3] | outcome [5] | outcome [6] | outcome [7] | outcome [8] | outcome [9] | outcome [10] | outcome [11] | outcome [12] | outcome [13] | outcome [14] | outcome [16] | outcome [17]

CCCc1c(-c2ccc(O)cc2)nn(-c2ccc(O)cc2)c1-c1ccc(O)cc1
inactive: outcome [1] | outcome [2] | outcome [3] | outcome [5] | outcome [6] | outcome [7] | outcome [8] | outcome [9] | outcome [10] | outcome [11] | outcome [12] | outcome [13] | outcome [14] | outcome [16] | outcome [17]
active: potentiation [4] 20% | potentiation [15] 23.9%

Cc1cc(C)c(C)c(S(=O)(=O)NCc2ccco2)c1C
inactive: outcome [1] | outcome [2] | outcome [3] | outcome [4] | outcome [5] | outcome [6] | outcome [7] | outcome [8] | outcome [9] | outcome [10] | outcome [11] | outcome [12] | outcome [13] | outcome [14] | outcome [16] | outcome [17]
active: potentiation [15] 28.1%

Cc1ccc(-c2csc3ncnc(NCCN4CCOCC4)c23)cc1
active: inhibition [5] 76% | inhibition [14] 32.6%
inactive: outcome [1] | outcome [2] | outcome [3] | outcome [4] | outcome [6] | outcome [7] | outcome [8] | outcome [9] | outcome [10] | outcome [11] | outcome [12] | outcome [13] | outcome [15] | outcome [16] | outcome [17]

CCCn1c(SCC(=O)N2c3ccccc3Sc3ccccc32)nc2c1c(=O)n(C)c(=O)n2C
active: potentiation [4] 18% | potentiation [15] 45.1%
inactive: outcome [1] | outcome [2] | outcome [3] | outcome [5] | outcome [6] | outcome [7] | outcome [8] | outcome [9] | outcome [10] | outcome [11] | outcome [12] | outcome [13] | outcome [14] | outcome [16] | outcome [17]

CN1/C(=C\C=[N+](C)c2ccccc2)C(C)(C)c2ccccc21
inactive: outcome [1] | outcome [2] | outcome [3] | outcome [4] | outcome [5] | outcome [6] | outcome [7] | outcome [8] | outcome [9] | outcome [10] | outcome [11] | outcome [12] | outcome [13] | outcome [14] | outcome [15] | outcome [16] | outcome [17]
